Records with an inconclusive call do not appear. Active and inactive are the calls of the source. Calls follow the shape of the dose curve; as a rule, active = well fitted cell-killing curve with a large enough effect; inconclusive = small, poorly fitted or top-dose-only effect, or effect the other way; inactive = no such curve, though single readings can be large or run the other way.

The nature of assay [1]: Quantitative High-Throughput drug screen in 47 multiple myeloma cell lines against the NCATS MIPE library collection: H1112_PLB cell viability assay (AID 1918967; also: nearly all actives have a fitted effect of over 30% in size). The conditions noted are these: H1112 myeloma cells viability, ATP luminescence, 48 h; series mostly up to 45.8 µM. The method in brief:
(§1)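 Myeloma cells (500 per well) were exposed to MIPE 4.0 compounds by pin transfer and incubated 48 hours at 37C, 5% CO2. Viability was read as ATP by CellTiter-Glo luminescence, normalised to DMSO (100%) and media-only (0%) wells.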

Assay [2] in a line: Quantitative High-Throughput drug screen in 47 multiple myeloma cell lines against the NCATS MIPE library collection: Karpas25_ECACC cell viability assay (AID 1918968; also: nearly all actives have a fitted effect of over 35% in size). The settings on record: Karpas25 myeloma viability, CellTiter-Glo ATP, 48 h; series mostly up to 45.8 µM. The method, boiled down:
as §1

A short description of assay [3]: Quantitative High-Throughput drug screen in 47 multiple myeloma cell lines against the NCATS MIPE library collection: KMS27_JCRB cell viability assay (AID 1918970). Also: nearly all actives have a fitted effect of over 30% in size. The settings on record: KMS27 myeloma cells, CellTiter-Glo ATP viability, 48 h; series mostly up to 45.8 µM. The method in brief:
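Myeloma cells (500 per well) were exposed to MIPE 4.0 compounds for 48 h at 37 °C, 5% CO2; viability was read as ATP luminescence with CellTiter-Glo, normalized to DMSO-only (100%) and media-only (0%) wells.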
In general terms: Cellular ATP, detected with luciferase, serves as a proxy for viable cell number.

The nature of assay [4]: Quantitative High-Throughput drug screen in 47 multiple myeloma cell lines against the NCATS MIPE library collection: JJN3_DSMZ cell viability assay (AID 1918966; also: nearly all actives have a fitted effect of over 50% in size). The conditions noted are these: JJN3 myeloma cells viability, CellTiter-Glo ATP, 48 h; series mostly up to 45.8 µM. The method, boiled down: as §1
Assay [5] can be described thus: Quantitative High-Throughput drug screen in 47 multiple myeloma cell lines against the NCATS MIPE library collection: KMS12BM_JCRB cell viability assay (AID 1918971). Also: nearly all actives have a fitted effect of over 35% in size. The settings on record: KMS12BM myeloma viability, CellTiter-Glo ATP, 48 h; series mostly up to 45.8 µM. The method in brief:
(§2)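 Relative luminescence from CellTiter-Glo served as the viability signal, referenced to DMSO-treated (100%) and cell-free medium (0%) controls. Treatment lasted 48 hours at 37C with 500 cells per well.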

Assay [6] can be described thus: Quantitative High-Throughput drug screen in 47 multiple myeloma cell lines against the NCATS MIPE library collection: KMS20_JCRB cell viability assay (AID 1918973). Also: nearly all actives have a fitted effect of over 45% in size. The settings on record: CellTiter-Glo ATP, 48 h; series mostly up to 45.8 µM. The method, boiled down:
as §1

Assay [7] in a line: Quantitative High-Throughput drug screen in 47 multiple myeloma cell lines against the NCATS MIPE library collection: KMS26_JCRB cell viability assay (AID 1918975). Also: nearly all actives have a fitted effect of over 45% in size. The conditions noted are these: KMS26 myeloma cells viability, CellTiter-Glo ATP, 48 h; series mostly up to 45.8 µM. The method in brief:
as §2

The nature of assay [8]: Quantitative High-Throughput drug screen in 47 multiple myeloma cell lines against the NCATS MIPE library collection: KMS12PE_JCRB cell viability assay (AID 1918972). Also: nearly all actives have a fitted effect of over 30% in size. The conditions noted are these: KMS12PE myeloma viability, CellTiter-Glo ATP, 48 h; series mostly up to 45.8 µM. The method in brief: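 CellTiter-Glo ATP luminescence gave viability after 48 h compound treatment at 37C of 500 multiple myeloma cells per well. Normalisation used DMSO-only wells as 100% and media-only wells as 0% viability; primary qHTS of approved and investigational drugs.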
Potency is read from the fitted curve at half-maximal effect.

As for `NC(=O)NN=Cc1ccc([N+](=O)[O-])o1`, the Potency entry in assay [1] was “inactive”. Also, the Potency in assay [2] is 16.6 µM (active); in assay [3], 14.8 µM (active).

Consider `CC(C)n1nc(-c2ccc3oc(N)nc3c2)c2c(N)ncnc21`, for which the Potency in assay [4] was 0.0074 µM (active); in assay [5], 0.0526 µM (active); in assay [6], 0.0418 µM (active); in assay [7], 0.132 µM (active).

Take `O=c1cc(-c2ccccc2)oc2cc(O)c(O)c(O)c12`: the Potency in assay [1] and in assay [2] was 20.9 µM (active) throughout. Also, in assay [8], the Potency result was “inactive”.

On to `C[C@@H]1CCN(C(=O)CC#N)C[C@H]1N(C)c1ncnc2[nH]ccc12`, for which the Potency entry in assay [1], in assay [2] and in assay [8] was “inactive” each time.

For the molecule `Cn1c(N2CCCCS2(=O)=O)nc(C(=O)NCc2ccc(F)cc2)c(O)c1=O`, the Potency entry in assay [1] and in assay [6] was “inactive” each time. Besides, the Potency in assay [2] and in assay [8] was 20.9 µM (active) throughout.

In the case of `CC[C@]1(O)C[C@@H]2CN(CCc3c([nH]c4ccccc34)[C@@](C(=O)OC)(c3cc4c(cc3OC)N(C=O)[C@@H]3C45CCN4CC=C[C@](CC)([C@H]45)[C@@H](OC(C)=O)[C@]3(O)C(=O)OC)C2)C1` (stereo partly specified), the Potency in assay [4] was 20.9 µM (active); in assay [5], 18.7 µM (active); in assay [7], 23.5 µM (active). The Potency result in assay [3] and in assay [8] was “inactive” each time.

For `COc1ccc(-n2c(C)c([N+](=O)[O-])c3ccc(O)cc32)cc1`, the Potency entry in assay [1] was “inactive”. The Potency in assay [2] was 26.4 µM (active).

For the molecule `CN1[C@@H]2CCC[C@@H]1CC(NC(=O)c1nn(C)c3ccccc13)C2` (stereo partly specified), the Potency entry in assay [1], in assay [2], in assay [3], in assay [5] and in assay [8] was “inactive” each time.

In the case of `COc1cccc([C@@H](C)NCCCc2ccccc2Cl)c1`, the Potency result in assay [4], in assay [5] and in assay [7] was “inactive” throughout.

As to `CN(C)C1CCN(C(=O)c2ccc(NC(=O)Nc3nc(N4CCOCC4)nc(N4CCOCC4)n3)cc2)CC1`, the Potency in assay [4] is 0.0833 µM (active); in assay [5], 0.0083 µM (active); in assay [8], 0.105 µM (active); in assay [6] it was 0.105 µM (active); in assay [7], 0.0209 µM (active).

For the molecule `O=c1cc(-c2ccc(O)cc2)oc2cc(O)cc(O)c12`, the Potency in assay [4] was 3.32 µM (active); in assay [2], 10.5 µM (active); in assay [5] it was 13.2 µM (active).

Regarding `CCOc1ccc(Nc2nc(-c3c(C)nc4ccccn34)cs2)cc1`, the Potency in assay [4] was 5.26 µM (active); in assay [5], 0.0066 µM (active); in assay [8] it was 0.003 µM (active); in assay [7], 0.332 µM (active). The Potency result in assay [6] was “inactive”.

`O=C(O)c1ccccc1C(=O)Nc1ccc(-c2ccccc2)cc1`: the Potency result in assay [1], in assay [2], in assay [3] and in assay [8] was “inactive” in each case.

Take `CC[C@H]1OC(=O)[C@H](C)[C@@H](O[C@H]2C[C@@](C)(OC)[C@@H](O)[C@H](C)O2)[C@H](C)[C@@H](O[C@@H]2O[C@H](C)C[C@H](N(C)C)[C@@H]2O)[C@](C)(O)C[C@@H](C)CN(C)[C@H](C)[C@@H](O)[C@]1(C)O`: the Potency result in assay [1], in assay [2], in assay [5], in assay [8] and in assay [7] was “inactive” throughout.

On to `COc1ccc(-c2coc3cc(O)cc(O)c3c2=O)cc1`, for which the Potency result in assay [4], in assay [2], in assay [5] and in assay [6] was “inactive” in each case.

Consider `CCC(=O)NC[C@H](Cc1ccc(OCCc2nc(-c3ccccc3)oc2C)cc1)NC(C)=CC(=O)c1ccc(C(F)(F)F)cc1`, for which the Potency entry in assay [1], in assay [2] and in assay [6] was “inactive” in each case. The Potency in assay [5] is 26.4 µM (active); in assay [8], 7.43 µM (active); in assay [7] it was 20.9 µM (active).

As for `COc1ccc2c3c1OC1C[C@@H](O)C=C[C@@]31CCN(C)C2` (stereo partly specified), in assay [4], the Potency was 4.18 µM (active). For the same molecule, the Potency result in assay [3] and in assay [8] was “inactive” each time.

`CN1C[C@H]2c3ccccc3Oc3ccc(Cl)cc3[C@@H]2C1`: the Potency entry in assay [1], in assay [2], in assay [5] and in assay [6] was “inactive” each time.

In the case of `CC(C)(C)C(=O)Oc1ccc2c(c1)nc(NC(=O)c1cccc([N+](=O)[O-])c1)n2CCCO`, the Potency result in assay [1], in assay [2], in assay [3] and in assay [7] was “inactive” in each case.

As to `CC1(C)O[C@H]2C[C@@H]3[C@H]4CCC5=CC(=O)C=C[C@]5(C)[C@@]4(F)[C@@H](O)C[C@]3(C)[C@]2(C(=O)CO)O1`, the Potency result in assay [4], in assay [8] and in assay [7] was “inactive” in each case.

In the case of `CS(=O)(=O)N(Cc1ccco1)CC(O)Cn1c2ccccc2c2ccccc21` (stereo unspecified), the Potency result in assay [1], in assay [3] and in assay [8] was “inactive” in each case. The Potency in assay [2] is 6.62 µM (active); in assay [5] it was 20.9 µM (active).

In the case of `CC=CCC=CCCC(=O)[C@H]1O[C@@H]1C(N)=O`, the Potency is 16.6 µM (active) in assay [4], 18.7 µM (active) in assay [2] and 23.5 µM (active) in assay [8].

For `CCn1cc(C(=O)O)c(=O)c2ccc(C)nc21`, the Potency result in assay [1], in assay [2], in assay [3] and in assay [8] was “inactive” throughout.

`O=C1C[C@@H](c2ccc(O)cc2)Oc2cc(O)cc(O)c21`: the Potency entry in assay [1], in assay [2] and in assay [8] was “inactive” in each case. For the same molecule, in assay [3], the Potency was 0.0118 µM (active).

Turning to `NC1CCC(Nc2nc(Nc3ccc(C(=O)N4CCCCC4)cc3)c3ncn(-c4cccc(F)c4)c3n2)CC1` (stereo unspecified), the Potency result in assay [1], in assay [2], in assay [5] and in assay [8] was “inactive” in each case.

Regarding `CC(C)OC(=O)C(C)(C)Oc1ccc(C(=O)c2ccc(Cl)cc2)cc1`, the values for the Potency in assay [4], in assay [5] and in assay [7] were 16.6 µM (active), 13.2 µM (active) and 11.8 µM (active), respectively.

As for `NC(CO)(CO)CCc1ccc(Sc2cccc(OCc3ccccc3)c2)cc1Cl`, the Potency in assay [1] was 16.6 µM (active); in assay [2], 7.43 µM (active); in assay [3] it was 11.8 µM (active); in assay [8], 9.35 µM (active); in assay [7] it was 18.7 µM (active).

For the molecule `CCC(=O)O[C@]1(C(=O)CO)CC[C@H]2[C@@H]3CCC4=CC(=O)CC[C@]4(C)[C@@H]3CC[C@@]21C`, the Potency result in assay [4], in assay [3] and in assay [8] was “inactive” throughout.

As for `Cc1nnc(C(C)C)n1C1C[C@H]2CC[C@@H](C1)N2CC[C@H](NC(=O)C1CCC(F)(F)CC1)c1ccccc1` (stereo partly specified), the Potency in assay [1] is 14.8 µM (active); in assay [2], 18.7 µM (active).

As for `Cn1cc(C=C2C(=O)Nc3cccnc32)c2ccccc21`, the Potency entry in assay [1], in assay [2], in assay [3], in assay [5] and in assay [7] was “inactive” in each case.

In the case of `CC(C)C(=O)Oc1ccc(CO)cc1[C@H](CCN(C(C)C)C(C)C)c1ccccc1`, the Potency result in assay [1], in assay [2], in assay [3] and in assay [8] was “inactive” in each case. Besides, the Potency in assay [5] is 14.8 µM (active).

As for `NC(=O)c1cnc(-c2ccc(C3(N)CCC3)cc2)c(-c2ccccc2)c1`, the Potency in assay [1] was 4.18 µM (active); in assay [2] it was 13.2 µM (active); in assay [5], 8.33 µM (active).

For the molecule `CO[C@H]1C[C@@H]2CC[C@@H](C)[C@@](O)(O2)C(=O)C(=O)N2CCCC[C@@H]2C(=O)O[C@H]([C@@H](C)C[C@@H]2CC[C@H](O)[C@H](OC)C2)CC(=O)[C@H](C)C=C(C)[C@@H](O)[C@@H](OC)C(=O)[C@H](C)C[C@H](C)C=CC=CC=C1C`, the Potency in assay [2] was 18.7 µM (active). The Potency result in assay [7] was “inactive”.

For the origin of these results see PubChem BioAssay (NCATS).
